Laboratory results reported in PubChem BioAssay (EPA / NIEHS).
Activity calls are given as the source filed them. Rule for the calls: active = hit-call score of the fitted dose curve at least 0.9, where 1 is the maximum; inactive = score below 0.9.

read-out: 3-Hydroxy-3-Methylglutaryl-CoA Synthase 2 (HMGCS2), HMGCS2 (gene 3158); assay: LTEA_HepaRG_HMGCS2: Life Technologies and Expression Analysis (LTEA) Assay for 3-Hydroxy-3-Methylglutaryl-CoA Synthase 2 (HMGCS2) using HepaRG (AID 2283504); details: mRNA level, 48 h; actives raise or lower the signal
Method: LTEA_HepaRG is a cell based, multiplexed-readout assay that uses HepaRG, a human liver cell line, with measurements taken at 48 hours after chemical dosing on a 96-well plate.LTEA_HepaRG_HMGCS2 is one of 102 assay component(s) measured in the LTEA HepaRG cell culture assay. It is a marker of Steatosis.Data from the assay component LTEA_HepaRG_HMGCS2 was analyzed into 1 endpoint. This assay endpoint, LTEA_HepaRG_HMGCS2, was analyzed with bidirectional fitting relative to DMSO as the negative control and baseline of activity. Using a type of inducible reporter, measures of mRNA induction for gain or loss-of-signal activity can be used to understand regulation of transcription factor activity. To generalize the intended target to other relatable targets, this assay endpoint is annotated to the lyase intended target family, where the subfamily is HMG-CoA synthase.
A total of 1060 chemcials from the ToxCast library were tested in eight-point concentration-response experiments. Cell culture and cytotoxicity assays were conducted at Thermo Fisher Scientific's Custom Services facility (Madison, WI). A single lot of human HepaRG cells (Thermo Fisher Scientific, Frederick, MD) was used for the cell culture experiments. 96-well format collagen type I coated plates of human HepaRG cells were prepared using established methods. Briefly, cryopreserved HepaRG cells were thawed, plated at a density of approximately 100,000 cells/well in HepaRG Thaw, Plate, and General Purpose media (HPRG770, Thermo Fisher Scientific), and incubated for 48 hours. 0.5% DMSO was selected as vehicle control to balance the requisite need of DMSO in HepaRG cultures to maintain differentiation (for example, baseline metabolism, proportions of hepatocytes vs. cholangiocytes), while enabling further hepatic receptor pathway activation (for example, PXR and CAR) in response to chemical exposure. 48 hours after plating, the culture medium was replaced with HepaRG Serum-Free Incudtion Media. Cells were exposed to each test chemical in duplicate and maintained in CO2 incubators for another 48 hours. Chemical plates were thawed to room temperature and 200x concentrations of treatment groups were prepared. 8-point conentration-reponse curves were made with the highest exposure at 100 uM, followed by half-log dilutions, all in 0.5% DMSO. Each test plate contained variouse controls, induction positive controls (1mM phenobarbital), cytotoxicity positive controls ([…] aflatoxin B1), vehicle controls (0.5% DMSO), and total lysis controls (0.5% DMSO). Cell morphology images were taken using an Essen IncuCyte FLR automated microscope, with six 96-well plates imaged in about 24 minutes. Images were captured and exported and JPEG files. Spent culture media was transfered to black-well plates for the LDH assay, and remaining media was sorted at -80 C for later use. Cells were treated with RLT buffer and frozen until shipped for gene expression analysis. Total RNA was isolated from the cell suspension in 75 uL of Buffer RLT (Qiagen, Germantown, MD 20874) by Quintiles/Expression Analysis (Durham, NC) using a custom isolation procedure. Total RNA from each plate well was transferred to a preamplification plate. Fluidigm's 96.96 Dynamic ArrayTM (Fluidigm, Amsterdam, the Netherlands) technology was used for gene expression analyses by quantitative reverse transcription polymerase chain reaction (qRT-PCR, performed by Quintiles/Expression Analysis, Durham, NC)89. Standard TaqManTM Assays (Applied Biosystems/ThermoFisher Scientific, Foster City, CA) were used to assess the expression of 93 genes selected based on their selectivity and sensitivity to important hepatic receptors known to be modulated by environmental chemicals; importance in human hepatocyte functionality; and hepatotoxicity. […]

How did the outcome turn out when O=C1NS(=O)(=O)c2ccccc21 was run?
Its outcome is “inactive”.

With CCCCC(CC)C(=O)O (stereo unspecified) as the compound, how does the outcome read?
Its outcome is “inactive”.

For CN(C)CCOC(c1ccccc1)c1ccccc1, which outcome is on record?
The outcome was “inactive”.

How did the outcome turn out when CC(=O)Nc1ccc(O)cc1 was run?
The outcome was “inactive”.

CCC(C)c1ccccc1O (stereo unspecified) was tested. Which outcome did it give?
Its outcome is “inactive”.

For CCCCc1oc2ccccc2c1C(=O)c1cc(I)c(OCCN(CC)CC)c(I)c1, which AC50 is on record?
Its AC50 is 61.6 µM (active).

Which outcome does the source give for OCC(CO)(CBr)CBr here?
Its outcome is “inactive”.

For CCCCCCCCCCCCOS(=O)(=O)O, which AC50 is on record?
The AC50 was 86.6 µM (active).

For N=C(N)c1ccc(OCCCCCOc2ccc(C(=N)N)cc2)cc1, which AC50 is on record?
The AC50 was 7.77 µM (active).

With O=C(CCCN1CCC(O)(c2ccc(Cl)cc2)CC1)c1ccc(F)cc1 as the compound, how does the AC50 read?
The AC50 was 84.4 µM (active).

CN(Cc1cnc2nc(N)nc(N)c2n1)c1ccc(C(=O)N[C@@H](CCC(=O)O)C(=O)O)cc1 was tested. Which outcome did it give?
The outcome was “inactive”.

With CS(=O)(=O)c1ccc([C@@H](CC2CCCC2)C(=O)Nc2cnccn2)cc1Cl as the compound, how does the AC50 read?
Its AC50 is 74.3 µM (active).

For CCCCC=O, which outcome is on record?
The outcome was “inactive”.

For CCCCCCCCCCCCCCC, which outcome is on record?
Its outcome is “inactive”.

With O=C(c1ccccc1)c1ccccc1 as the compound, how does the outcome read?
The outcome was “inactive”.

Cc1[nH]nc2c1N=C(c1ccccc1Cl)c1cc([N+](=O)[O-])ccc1N2 was tested. Which AC50 did it give?
Its AC50 is 28.8 µM (active).
